Reference: the supplement of paper PMC6555819

system: VDR:RXRa (NR concentration 270 nM, RXRa partner concentration 90 nM); experiment: PBM binding z-score (relative to random genomic background probes); higher = stronger binding; sequences stand for … in GC…GCGATTGACAGCGTAGAATGAAGG
Method: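 Protein-binding microarray (Agilent 4x180K custom design, double-stranded 60-nt probes: 5' GC cap, 34-nt variable region, 24-nt constant primer region; full probe sequence given). Purified or IVT nuclear receptor:RXRα heterodimers (3:1 NR:RXRα, mostly 270:90 nM) or homodimers were incubated for 1 h in PBS with 2% milk and no ligand, then detected with Alexa488 antibodies. Fluorescence from o1-orientation probes (~5 replicates averaged) was converted to z-scores against 500 random hg19 background probes. Variable regions are seed direct-repeat (DR0–DR5) sites, all their single-nucleotide variants and half-site ablations.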

Sequence | PBM binding z-score
TGAATGAGGTTAAAGAGCAGGGAACGTGGCGTCG | 1.4
TAGCCTAGGTCATTCAGGGGCCAGGATAGAAAGC | 2.94
CCTGGTAGGTCATGGTCAGCTAATCTACAGTATG | 1.89
CCAGACAGGAGAGAAGGTAACTCAGCCTCGATTA | -0.312
ATATGTAGCTTAGCTGGGGTCATTCAGACTAGGC | 4.78
TCTCGGAGGACACGAAGGTCAGACCTTTCCAGAG | 2.45
CAAACTAGGTCCCGAAAGGTCAAAGTCGAATGAC | 4.92
ACAGACAGGTGAGTGAAGGCAACTCAGCTGGACG | -0.535
GCGACTGTGGCATCAGCAGGTTACCATAACTTAA | -0.319
GCGACGGGGGCAAAGCAGGTTACCATAAGGTTGG | 3.84
ACTAGTTTGTCAGCTGAGGTCACACACAATTCGG | 4.34
CCGAGTAGGTTATGGGGCATTGAGGCAACGGTGA | 0.258
CCTACTGGGCCATCACGTCATTGATATCAACGTT | -0.314
TCGAGTAGGATAGGGGCATTCAGAATGGCGTCGA | -0.000288
TTACCGAGGTGAAGGTCGTTGATCCCTCTGTAGA | 1.5
TCTGGGAGGACACGAAAGGTCAGAGCTCGACATC | 3.35
CCGAGTAGGTTATGGGGCATACAGGCAACGGTGA | 0.117
TAGCATAGGTCATTGGGCCAGTATAGTACGCATC | 3.27
AGAATGAGGTTATACGTACATCAGGGAAGAAAGT | 1.67
ACTAGCAGGCCAAGTTTGGATCACTCAAACAAAG | -0.621

Sequence | PBM binding z-score
CCGAGTAGGTTATGGTGCATTCAGGCAACGGTGA | 0.0938
CGAACAAGGTCAGAACAGGACAGTGAAGGATGAT | 3
TCGAGTAGGTTACCAATGGGGCATTCACCTTTCT | 0.284
TCTAGTTGGTCACGCAGGTCACACACGACGGGTA | 4.01
CCAGACAGGTGAGAAGGTAACACAGCCTCGATTA | 0.086
CCGACTGGGGCAGAAAGGTTACCTTACCATCCGG | 0.875
CAGCCTAGGTCAGGGCCCGTATAGGAGGAACGTT | 0.0568
CAAACTAGGTCACGAACGGTCAAAGTCGAATGAC | 4.04
ATACCAAGGTGTTCGTGAGGTCGTTGATACTAAC | 2.81
CCAGACAGGTGAAAGGAAACTCAGTCTGGTACGC | -0.116
CGTCCACGGTCAAGGTCAGTGAAAGAGACTCGAA | 1.43
TTTACAGGGTCAAAGGCCAGAGTACGAATGTCGA | 4.79
GCTCGGAGGACAAGGTCAGAGCCTTGTCCGTAGA | 1.43
GTTTGTAGATCAAGGTTAAGAAAGACTAAGCTAA | 1.03
CCTACTGGGCCAAAGGTCATGGATTCCAATGCTC | 4.85
TAGCCTAGGGCATGCGGGCCAGTATAGTGTCGGC | -0.814
AGAAAGAGGGCAATGAGTTGATAGCACGGGTGGC | 5.59
CCGACTGGGGGATAAGGTTACCATAAGCCAGCCC | 0.902
GCTAGCAGGCCATTTGGGTCTCTCAATGACGGGC | -0.594
CATACAGGGTCAGCTAGGCCTGAGTAGGGACGGC | 2.61
